# PubChem BioAssay AID1159580 (chemical genetic matrix, 2015)
# About 2,000 (36%) of roughly 5,500 compounds were called active. About 18% were inconclusive and are not listed. The list shows a part of the results. Values without a mark were called inactive. Cut-off read from the data, not from the text of the source: active = normalized growth mostly below about 0.91 (no sharp cut-off); inconclusive = no clear call, values can overlap the other calls; inactive = mostly above about 0.92.
# Test: chemical genetic growth profiling, strain panel (AID 1159580);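 note: tested at 20 µM; growth read once vehicle control cultures reached saturation at 30 °C; 1 = growth at the plate median or of vehicle wells; lower values mean less growth of the strain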
# Settings: S. cerevisiae deletion strains, growth OD
smiles,measurement,setting,value
COC(=O)C1=C(C)NC(C)=C([N+](=O)[O-])C1c1ccccc1C(F)(F)F (centres undefined),normalized growth,"locus YAL040C, strain CLN3, active compounds read low",0.982
same,normalized growth,"locus YCL061C, strain MRC1 (second series), active compounds read low",1
same,normalized growth,"locus YER002W, strain NOP16, active compounds read low",0.991
same,normalized growth,"locus YGR078C, strain PAC10, active compounds read low",0.94
same,normalized growth,"locus YNL175C, strain NOP13, active compounds read low",0.976
same,normalized growth,"locus YNL197C, strain WHI3, active compounds read low",1.04
same,normalized growth,"locus YNL224C, strain SQS1, active compounds read low",0.987
same,normalized growth,"locus YNL322C, strain KRE1, active compounds read low",1.01
same,normalized growth,"locus YOR083W, strain WHI5 (second series), active compounds read low",1
same,normalized growth,"locus YPL055C, strain LGE1, active compounds read low",1.01
COC(=O)C1=C(C)NC(C)=C(C(=O)OCC(C)C)C1c1ccccc1[N+](=O)[O-] (centres undefined),normalized growth,"locus YAL021C, strain ccr4, active compounds read low",0.0808 (active)
same,normalized growth,"locus YAL026C, strain drs2, active compounds read low",0.216 (active)
same,normalized growth,"locus YAL030W, strain snc1, active compounds read low",0.239 (active)
same,normalized growth,"locus YBL061C, strain skt5, active compounds read low",0.19 (active)
same,normalized growth,"locus YBR009C, strain hhf1, active compounds read low",0.224 (active)
same,normalized growth,"locus YBR023C, strain chs3, active compounds read low",0.176 (active)
same,normalized growth,"locus YBR171W, strain sec66, active compounds read low",0.898
same,normalized growth,"locus YBR231C, strain swc5, active compounds read low",0.212 (active)
same,normalized growth,"locus YBR279W, strain paf1, active compounds read low",0.451 (active)
same,normalized growth,"locus YCL011C, strain gbp2, active compounds read low",0.257 (active)
same,normalized growth,"locus YCL016C, strain dcc1, active compounds read low",0.462 (active)
same,normalized growth,"locus YCL069W, strain vba3, active compounds read low",0.413 (active)
same,normalized growth,"locus YCR088W, strain abp1, active compounds read low",0.39 (active)
same,normalized growth,"locus YDL005C, strain med2, active compounds read low",0.193 (active)
same,normalized growth,"locus YDL040C, strain nat1, active compounds read low",0.953
same,normalized growth,"locus YDR001C, strain nth1, active compounds read low",0.468 (active)
same,normalized growth,"locus YDR069C, strain doa4, active compounds read low",0.0857 (active)
same,normalized growth,"locus YDR137W, strain rgp1, active compounds read low",0.866
same,normalized growth,"locus YDR159W, strain sac3, active compounds read low",0.958
same,normalized growth,"locus YDR195W, strain ref2",1.06
same,normalized growth,"locus YDR297W, strain sur2, active compounds read low",0.167 (active)
same,normalized growth,"locus YDR334W, strain swr1, active compounds read low",0.24 (active)
same,normalized growth,"locus YDR335W, strain msn5, active compounds read low",0.814 (active)
same,normalized growth,"locus YDR392W, strain spt3, active compounds read low",0.122 (active)
same,normalized growth,"locus YEL003W, strain gim4, active compounds read low",0.463 (active)
same,normalized growth,"locus YEL037C, strain rad23, active compounds read low",0.296 (active)
same,normalized growth,"locus YEL061C, strain CIN8 (second series), active compounds read low",0.33 (active)
same,normalized growth,"locus YER015W, strain faa2, active compounds read low",0.177 (active)
same,normalized growth,"locus YER016W, strain bim1, active compounds read low",0.52 (active)
same,normalized growth,"locus YER111C, strain swi4, active compounds read low",0.945
same,normalized growth,"locus YER155C, strain BEM2 (second series), active compounds read low",0.259 (active)
same,normalized growth,"locus YFR010W, strain ubp6, active compounds read low",0.382 (active)
same,normalized growth,"locus YGL167C, strain pmr1, active compounds read low",0.214 (active)
same,normalized growth,"locus YGL173C, strain kem1, active compounds read low",0.098 (active)
same,normalized growth,"locus YGL227W, strain vid30, active compounds read low",0.769 (active)
same,normalized growth,"locus YGL240W, strain doc1, active compounds read low",0.259 (active)
same,normalized growth,"locus YGL253W, strain hxk2, active compounds read low",0.303 (active)
same,normalized growth,"locus YHR013C, strain ard1, active compounds read low",0.209 (active)
same,normalized growth,"locus YHR027C, strain rpn1, active compounds read low",0.164 (active)
same,normalized growth,"locus YHR030C, strain SLT2, active compounds read low",0.472 (active)
same,normalized growth,"locus YHR079C, strain IRE1, active compounds read low",0.385 (active)
same,normalized growth,"locus YHR142W, strain chs7, active compounds read low",0.209 (active)
same,normalized growth,"locus YJL092W, strain hpr5, active compounds read low",0.422 (active)
same,normalized growth,"locus YJL095W, strain BCK1 (second series), active compounds read low",0.112 (active)
same,normalized growth,"locus YJL095W, strain BCK1, active compounds read low",0.35 (active)
same,normalized growth,"locus YJL115W, strain asf1, active compounds read low",0.424 (active)
same,normalized growth,"locus YJL129C, strain trk1, active compounds read low",0.852 (active)
same,normalized growth,"locus YJL154C, strain vps35, active compounds read low",0.344 (active)
same,normalized growth,"locus YJL164C, strain tpk1, active compounds read low",0.16 (active)
same,normalized growth,"locus YJL166W, strain qcr8, active compounds read low",0.177 (active)
same,normalized growth,"locus YJL187C, strain SWE1, active compounds read low",0.206 (active)
same,normalized growth,"locus YJR066W, strain TOR1, active compounds read low",0.57 (active)
same,normalized growth,"locus YKL160W, strain elf1, active compounds read low",0.486 (active)
same,normalized growth,"locus YKR026C, strain gcn3, active compounds read low",0.559 (active)
same,normalized growth,"locus YKR091W, strain srl3, active compounds read low",0.589 (active)
same,normalized growth,"locus YLL001W, strain dnm1, active compounds read low",0.42 (active)
same,normalized growth,"locus YLL026W, active compounds read low",0.333 (active)
same,normalized growth,"locus YLL041C, strain sdh2, active compounds read low",0.279 (active)
same,normalized growth,"locus YLR027C, strain aat2, active compounds read low",0.22 (active)
same,normalized growth,"locus YLR113W, strain HOG1, active compounds read low",0.308 (active)
same,normalized growth,"locus YLR221C, strain rsa3, active compounds read low",0.342 (active)
same,normalized growth,"locus YLR258W, strain gsy2, active compounds read low",0.209 (active)
same,normalized growth,"locus YLR262C, strain YPT6 (second series), active compounds read low",0.114 (active)
same,normalized growth,"locus YLR320W, strain mms22, active compounds read low",0.159 (active)
same,normalized growth,"locus YLR342W, strain FKS1, active compounds read low",0.163 (active)
same,normalized growth,"locus YLR357W, strain rsc2, active compounds read low",0.452 (active)
same,normalized growth,"locus YLR370C, strain arc18, active compounds read low",0.273 (active)
same,normalized growth,"locus YLR384C, strain iki3, active compounds read low",0.75 (active)
same,normalized growth,"locus YML120C, strain ndi1, active compounds read low",0.978
same,normalized growth,"locus YMR058W, strain fet3, active compounds read low",0.0888 (active)
same,normalized growth,"locus YMR125W, strain sto1, active compounds read low",0.462 (active)
same,normalized growth,"locus YMR129W, active compounds read low",0.633 (active)
same,normalized growth,"locus YMR205C, strain PFK2, active compounds read low",0.179 (active)
same,normalized growth,"locus YMR231W, strain pep5, active compounds read low",0.141 (active)
same,normalized growth,"locus YNL071W, strain lat1, active compounds read low",0.194 (active)
same,normalized growth,"locus YNL183C, strain NPR1, active compounds read low",0.561 (active)
same,normalized growth,"locus YNL209W, strain ssb2, active compounds read low",0.111 (active)
same,normalized growth,"locus YNL248C, strain rpa49, active compounds read low",0.488 (active)
same,normalized growth,"locus YNL322C, strain KRE1 (second series), active compounds read low",0.403 (active)
same,normalized growth,"locus YNR049C, strain mso1, active compounds read low",0.551 (active)
same,normalized growth,"locus YOR001W, strain rrp6, active compounds read low",0.952
same,normalized growth,"locus YOR070C, strain gyp1, active compounds read low",0.492 (active)
same,normalized growth,"locus YOR080W, strain dia2, active compounds read low",0.958
same,normalized growth,"locus YOR083W, strain WHI5, active compounds read low",0.43 (active)
same,normalized growth,"locus YOR106W, strain vam3, active compounds read low",0.135 (active)
same,normalized growth,"locus YOR231W, strain MKK1, active compounds read low",0.513 (active)
same,normalized growth,"locus YOR265W, strain rbl2, active compounds read low",0.204 (active)
same,normalized growth,"locus YOR270C, strain vph1, active compounds read low",0.153 (active)
same,normalized growth,"locus YOR290C, strain snf2, active compounds read low",0.912
same,normalized growth,"locus YPL051W, strain arl3, active compounds read low",0.129 (active)
same,normalized growth,"locus YPL078C, strain atp4, active compounds read low",0.94
same,normalized growth,"locus YPL106C, strain sse1, active compounds read low",0.299 (active)
same,normalized growth,"locus YPL240C, strain hsp82, active compounds read low",0.242 (active)
same,normalized growth,"locus YPL256C, strain CLN2, active compounds read low",0.415 (active)
